Assay results taken from the supplement of paper PMC12636033.
± gives the standard deviation of the averaged measurements. The full ranking holds about 33,000 sequences; the median of “E-score (rank enrichment, -0.5 to 0.5)” is about -0.0028, and the highest 2% start at about 0.23. Only a selection was taken, and the highest values are over-represented in it overall.

tested on: 2Sb-muMax20 (muMax20 with two 1,3-bis(methyl)benzene Cys staples, A13C/A17C and Q88C/A92C, C-terminal Lys); assay: PBM 8-mer E-score (E-score (rank enrichment, -0.5 to 0.5)); higher = stronger preferential binding
Method: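 Protein binding microarray (universal PBM chip covering all 10-mers in fixed probe flanks) with chemically synthesized human Max(13-93) bHLH-LZ analogs (not full-length Max) bearing noncanonical residues (hArg, Tha, Aib, Nle at 65) and aromatic Cys staples. Read-out per 8-mer (and its reverse complement): E-score (rank-based enrichment, -0.5 to 0.5) and Z-score of median probe intensity.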

Sequence	PBM 8-mer E-score
CTGGTACA	0.0235 ± 0.024
ACTGGTGC	-0.0379 ± 0.026
ATTACCCA	0.2414 ± 0.0019
CAGTAGGG	0.111 ± 0.065
ACTGGCAG	-0.182 ± 0.042
ATGGGGAG	0.252 ± 0.011
GATGATTA	-0.00815 ± 0.038
GTGCGAAC	-0.083 ± 0.0049
AAATCCGA	0.0186 ± 0.034
ATAGTTAG	0.136 ± 0.038
ACATAATC	0.142 ± 0.023
AAATAAAT	0.172 ± 0.013
CTAGGCAA	-0.167 ± 0.047
CATTAGTA	0.0235 ± 0.027
CATTGTAC	0.238 ± 0.031
AAACATAA	0.28 ± 0.013
ACGAATGG	0.073 ± 0.041
ATTGCTAA	-0.034 ± 0.043
CACACGTA	0.127 ± 0.0021
ATCAATTA	0.27 ± 0.01
AATAATTA	0.269 ± 0.06
CATAGCTA	0.17 ± 0.065
ACCTTTCC	0.0327 ± 0.034
ACAGTGAT	0.142 ± 0.065
AAAAACGA	0.256 ± 0.03

Sequence	PBM 8-mer E-score
GGGGGAAA	0.0837 ± 0.028
AGGGGCAT	0.272 ± 0.028
CTGGGATA	-0.0992 ± 0.038
AAGTATGA	0.139 ± 0.069
AAATAGAC	0.235 ± 0.0036
AAGGGAGG	0.0917 ± 0.039
ACATATAC	0.137 ± 0.0056
CCTCTAAC	-0.122 ± 0.012
GAAGTGCA	0.122 ± 0.077
CCACGCGG	0.323 ± 0.026
CCTGTTAG	-0.0682 ± 0.013
ATACTAAA	0.274 ± 0.073
ATTACGAA	-0.000195 ± 0.03
GCTTATTA	0.1305 ± 0.0011
GGCTCAAA	-0.232 ± 0.0071
AGTTATAA	0.141 ± 0.061
ACAACAAG	0.259 ± 0.0048
AAAACGTT	0.189 ± 0.024
GTACTAAA	0.0714 ± 0.032
GCGATCGC	0.261 ± 0.0046
CAGTCCGC	-0.188 ± 0.055
GTTGCTAA	0.124 ± 0.023
GCATACAA	0.119 ± 0.0048
AAAATGCT	0.235 ± 0.0065
CGGCTAAC	-0.13 ± 0.011

Sequence	PBM 8-mer E-score
AATAGTGT	0.1565 ± 0.001
CATCCTGG	-0.145 ± 0.035
GTTCAGGA	-0.184 ± 0.021
TATAGATA	0.213 ± 0.042
ACTAATTA	0.226 ± 0.024
CCCATTAA	0.13 ± 0.0083
ATACTAAC	0.191 ± 0.016
CATAGATG	-0.111 ± 0.065
ACGGCAGC	-0.302 ± 0.045
CGTGCCCC	0.0242 ± 0.014
ACTTACCC	0.166 ± 0.053
CCTCCACC	0.0772 ± 0.089
AATCCTGT	0.0436 ± 0.00074
TAACGGAA	0.149 ± 0.021
ACCCACCA	0.274 ± 0.027
AATGTGGC	0.0323 ± 0.0018
CGGATGTA	-0.172 ± 0.005
AACTTGGA	0.0353 ± 0.027
GACTTTCC	-0.0524 ± 0.043
AAGGTCTA	-0.00279 ± 0.068
TAGCCCAA	0.0876 ± 0.027
CGGGGGAA	-0.121 ± 0.028
CACCCATA	0.21 ± 0.0057
ATTCTGCG	-0.00613 ± 0.071
AGGTCCGA	-0.128 ± 0.028

Sequence	PBM 8-mer E-score
CCGGTATC	-0.171 ± 0.092
TACTTTCA	0.0779 ± 0.057
ATATGAAT	0.269 ± 0.0035
AATAGCTC	0.0405 ± 0.046
TGCATGCA	0.132 ± 0.01
GTGCTAAC	-0.0619 ± 0.0065
CAATACAC	0.0179 ± 0.049
AACTTTGT	0.12 ± 0.0076
AAAATCAG	-0.00194 ± 0.044
ATGAATGC	0.164 ± 0.06
AGTCATTA	0.0586 ± 0.056
CGGCGGGA	-0.205 ± 0.01
AGAGAAGG	-0.029 ± 0.046
AACATACA	0.153 ± 0.061
ATGTAATA	0.236 ± 0.065
ATATAACG	0.288 ± 0.0086
GTCGCGGA	-0.206 ± 0.07
ATCGGATC	-0.225 ± 0.064
ATCACCGA	-0.0646 ± 0.084
ATATATCA	0.18 ± 0.048
GATTAGAA	0.00142 ± 0.015
AGGGGCCA	0.0356 ± 0.053
CTTCTTGC	-0.076 ± 0.029
TAAGATAA	0.0702 ± 0.044
ATGACTGC	0.00213 ± 0.035

Sequence	PBM 8-mer E-score
AACGAGTG	-0.131 ± 0.02
TATAAATA	0.133 ± 0.019
GGTGGGGA	0.302 ± 0.032
TCACGGGA	-0.0219 ± 0.047
CCCTATTA	0.0897 ± 0.046
AACATGTA	0.258 ± 0.027
CGGCGCAA	-0.0906 ± 0.015
AGTAATAG	0.255 ± 0.043
CAAGGGGG	-0.105 ± 0.048
CATCGCGA	0.056 ± 0.036
ATCACCCC	0.27 ± 0.0061
GCCTGAGC	-0.218 ± 0.037
ATTCCCCA	0.345 ± 0.0051
CCCCACAA	0.264 ± 0.0045
CCCATTGA	0.02 ± 0.063
CTGACGCC	-0.0915 ± 0.025
CATCCTAG	0.0659 ± 0.037
CCCTACGC	0.0539 ± 0.023
AGGCGGGA	0.08088 ± 0.00027
ACTCACAA	0.124 ± 0.028
AAGTGGGT	0.1 ± 0.0081
AAGTATAT	0.136 ± 0.0036
CTACTAAC	0.271 ± 0.02
CAATAATG	0.0644 ± 0.019
CAGCCCAA	0.0925 ± 0.0081

Sequence	PBM 8-mer E-score
GTTGTCCA	0.00715 ± 0.051
GACCCCAA	0.129 ± 0.058
CGATAGAA	0.0743 ± 0.02
ATATATAA	0.221 ± 0.099
AATCACGT	0.26 ± 0.025
ATGGTTAC	-0.0452 ± 0.019
CGATATAC	0.156 ± 0.025
ATCCCCAC	0.301 ± 0.04
ATGTGTAC	0.107 ± 0.014
ATTACCCG	0.0122 ± 0.03
AATAAATG	0.226 ± 0.0099
AGCGAACC	-0.0262 ± 0.033
TTAAAGAA	0.125 ± 0.032
ACCCACCG	0.0752 ± 0.014
AAGGGGCT	0.276 ± 0.0072
ACTTTCTA	0.241 ± 0.012
AAATAGAA	-0.0324 ± 0.022
GCCACTTA	-0.042 ± 0.068
CGGTATTA	-0.1001 ± 0.00022
AATATGAT	0.252 ± 0.03
ACCCTCTG	-0.181 ± 0.025
AAAGCTGC	0.108 ± 0.027
ATGCCGAC	-0.112 ± 0.0097
ATGTAGAG	0.0764 ± 0.027
CTTGTACA	0.0642 ± 0.09

Sequence	PBM 8-mer E-score
AATAAATT	0.271 ± 0.019
ACAGCAAC	-0.0541 ± 0.075
GCCCCTCC	0.274 ± 0.099
ATAGTAAT	0.0828 ± 0.014
AAAATGCA	0.127 ± 0.02
TCCCCACA	0.261 ± 0.055
GTCGATTA	-0.0254 ± 0.015
CACATATA	0.21 ± 0.068
ATTGGGTA	0.161 ± 0.015
AAGCTTCT	0.104 ± 0.092
TAGGTATA	0.138 ± 0.011
ACGTGGTC	0.111 ± 0.0094
TCTCCGCA	-0.148 ± 0.043
GCACGTGA	0.241 ± 0.026
CGCCACGC	-0.118 ± 0.0025
ACCCAAGC	-0.0166 ± 0.044
GCCCCAAA	0.117 ± 0.0026
AACCCATA	0.229 ± 0.016
ACTTTCTG	-0.0565 ± 0.016
AGAGTGAC	-0.11 ± 0.0053
ATTGTATG	0.172 ± 0.066
CCTACAAG	-0.0983 ± 0.063
CTGGGGTA	0.179 ± 0.0054
